Screening results as filed in PubChem BioAssay.
This is a sample that favours compounds with a hit; in the whole collection about 21% have one here.
Pf growth 96h – Primary qHTS for delayed death inhibitors of the malarial parasite plastid, 96 hour incubation | P. falciparum luciferase reporter growth, 96 h | Potency, µM (highest dose often 28.7 µM), without a hit: top-dose activity change, negative = inhibition, most hits filed as inhibitors | hit rate 6.9% among 320,000; active = well fitted inhibition curve with a large enough effect; inconclusive = small, poorly fitted or top-dose-only effect, or another doubt; inactive = no such curve, though single readings can be large or run the other way; note: potency is the fitted concentration of half-maximal effect; % is set by controls: 0 for no effect and ±100 for the full control effect
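Plates of compound plus infected erythrocytes (2% hematocrit, 0.05% parasitemia final) incubate 96 hours, 37 C, 5% CO2. Detection reagent added; reduced luminescence from the parasites' luciferase reporter flags inhibition.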
NS1 inh – qHTS Assay for Inhibitors of Influenza NS1 Protein Function | Potency, µM (series often up to 46.1 µM), without a hit: at the top dose activity, positive = more growth | hit rate 0.4% among 270,000 | AID 2326, 2010; note: potency is the fitted concentration of half-maximal effect; actives are rising curves; nearly all actives have a fitted effect of over 50% in size
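Growth recovery, yeast-based: influenza A NS1 expressed in S. cerevisiae causes slow growth, and suppressors are detected by OD600. The parent strain without NS1 is used as positive control.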
CHX counter – Cycloheximide Counterscreen for Small Molecule Inhibitors of Shiga Toxin. hit rate 12% among 300,000. AID 2314, 2010. max response, %. cell reporter, cycloheximide protein synthesis inhibition counterscreen; in the data active = max response mostly above about 13%, no sharp cut-off; inactive = mostly below about 14%; note: read at 38.3 µM for the half of the compounds with a filed dose; 0% is about no effect
SARS PLpro yeast – qHTS of Yeast-based Assay for SARS-CoV PLP | S. cerevisiae expressing SARS-CoV PLpro, growth rescue | Potency, µM (top dose mostly 32.9 µM), without a hit: at the top dose activity, positive = growth rescue, usual class: activators | hit rate 0.19% among 330,000; note: potency is the fitted concentration of half-maximal effect; 0% is about no effect; nearly all actives have a fitted effect of over 55% in size
Pf growth 48h – Primary qHTS for delayed death inhibitors of the malarial parasite plastid, 48 hour incubation; P. falciparum luciferase growth in erythrocytes, 48 h; Potency, µM (series often up to 28.7 µM), inactives show at the highest dose activity change, negative = inhibition, usual class: inhibitors; hit rate 5.9% among 310,000; AID 504832, 2011; active = well fitted inhibition curve with a large enough effect; inconclusive = small, poorly fitted or top-dose-only effect, or another doubt; inactive = no such curve, though single readings can be large or run the other way; note: potency is the fitted concentration of half-maximal effect; % is set by controls: 0 for no effect and ±100 for the full control effect
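Compounds are pin-transferred into medium, infected erythrocytes (2% hematocrit, 0.1% parasitemia final) are added, and plates sit one parasite generation at 37 C in 5% CO2. Detection reagent is then added and luminescence measured.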
Shiga inhibitor – A qHTS for Small Molecule Inhibitors of Shiga Toxin | Vero cells, Shiga toxin protein synthesis inhibition reporter | inhibition, % at 38.7 µM | hit rate 9.2% among 290,000 | AID 2315, 2010; in the data active = inhibition mostly above about 28%, no sharp cut-off; inactive = mostly below about 43%; note: 0% is about no effect
An asterisk follows results filed as active; ? = inconclusive; nt = not tested or not shown; [ ] = another dose, or the depositor's remark. Unless noted, calls come from the whole dose curve.

SMILES	Pf growth 96h	NS1 inh	CHX counter	SARS PLpro yeast	Pf growth 48h	Shiga inhibitor
CN(CC1CCOCC1)C(=O)CC1C(=O)NCCN1Cc1ccc(-c2ccccc2)cc1 (stereo not drawn)	?	-4%	-2	-1%	-10%	-17
Nc1ccc2ccc3cccc[n+]3c2c1	?	-36%	-2	-7%	0.41µM*	nt
CCOc1ccc(NC(=S)NNC(=O)c2cc(Br)ccc2Cl)cc1	-33%[5.75 µM]	nt	9	-3%	-8%	-3
NNC(=S)Nc1cccc(-c2n[nH]c(=S)o2)c1	6%	10%	1	0%	-9%	-8
C/C(Cn1nnc2ccccc21)=N\NC(=O)c1ccc(Br)cc1	18%	nt	-2	-1%	20%	-2
CC(C)CC(=O)Nc1ccc(-c2nnn(CC(=O)NCc3ccco3)n2)cc1	152%	7%	29*	2%	32%	86*
C=CCn1c(C)cc(C(=O)COC(=O)C2CC(=O)N(Cc3ccccc3)C2)c1C (stereo not drawn)	15%	-9%	12*	3%	10%	36
C=CCNC1=C2C[C@@H](C)C[C@H](OC)[C@H](O)[C@@H](C)/C=C(\C)[C@H](OC(N)=O)[C@@H](OC)/C=C\C=C(/C)C(=O)NC(=CC1=O)C2=O	11µM*	nt	nt	nt	0.6µM*	nt
CC(c1ccon1)N(C)Cc1cn[nH]c1-c1ccc(-c2ccccc2)cc1 (stereo not drawn)	-8%	0%	15	-2%	-6%	73*
COC(=O)N(C)c1ccc(C(O)(C(=O)OC)C(F)(F)F)cc1 (stereo not drawn)	?	-4%	-1	-13%	-14%	-3
CCNC(=O)CSc1nnc(-c2cccs2)o1	1%	nt	11	-1%	8%	9
COc1ccc(-n2cnc3cc([N+](=O)[O-])ccc32)cc1	?	-1%	10	-1%	4%	51
CCOc1ccc(/C=N/n2c(C3CCCCC3)n[nH]c2=S)cc1	?	-1%	-2	-2%	?	-6
CC(=O)Cc1nsc(NC(=O)c2ccccc2)n1	-11%	-6%	11	3%	38%	69
Cc1ccc(SCC(=O)c2ccc[nH]2)cc1	132%	nt	35*	1%	107%	79*
O=C(/C=C\c1ccco1)NC(=S)Nc1ccccc1O	85%	-5%	34*	-3%	80%	64*
COc1cc(S(=O)(=O)Nc2ccc(Br)cc2)ccc1N	8%	nt	7	-2%	18%	7
COC(=O)C1=C(c2ccc(F)cc2OCc2ccccc2)C[C@@H]2CC[C@H]1N2C(=O)NC1CCN(Cc2ccccc2)CC1	?	nt	nt	1%	13µM*	nt
O=C(Nc1ccc(F)cc1F)N1CCC(c2nc3ccccc3o2)CC1	110%	nt	-4	0%	12%	9
COc1cccc(-c2nnc3n2N=C(c2ccc(OC)cc2OC)CS3)c1	nt	nt	12	nt	nt	-5
CCC/C(O)=C1\C(=O)CC(c2ccccc2)CC1=NCCc1c(C)[nH]c2ccccc12 (stereo not drawn)	?	20%	4	-12%	2.6µM*	-13
O=C(Nc1ccc(Cl)c(Cl)c1)Nc1ccc(N2CCCC2)c(S(=O)(=O)Nc2ccccc2Cl)c1	3.7µM*	-6%	8	2%	13µM*	18
COc1ccc(NC(=O)CCC2CCCC2)cc1OC	22%	-49%	19*	-5%	-17%	67*
COc1ccc(S(=O)(=O)N2CCC(C(=O)N[C@@H](C)C(=O)NCc3ccccc3OC)CC2)cc1	-68%	-14%	23	-12%	-1%	-9
COc1cc2cc(C(c3nnnn3C(C)(C)C)N3CCc4ccccc43)c(=O)[nH]c2cc1OC (stereo not drawn)	?	-6%	-1	4%	?	-16
SMILES	Pf growth 96h	NS1 inh	CHX counter	SARS PLpro yeast	Pf growth 48h	Shiga inhibitor
CCOc1ccc(N(CC(=O)N2CCCC2)S(=O)(=O)c2ccc(Cl)cc2)cc1	-3%	-1%	-4	1%	-23%	-7
COC(=O)C1=C(c2ccccc2OCc2ccccc2)C[C@@H]2CC[C@H]1N2C(=O)NCc1ccc(Br)cc1	?	nt	nt	1%	10µM*	nt
COC(=O)c1ccc(NC(=O)C2CCN(C(=O)Nc3ccccc3)CC2)cc1	4.7µM*	nt	nt	10%	?	nt
CC(Cc1ccccc1)NC(=O)C(c1ccc(N)cc1)c1ccc(N)cc1 (stereo not drawn)	26%	28%	-3	1%	?	-1
O=C(CSc1ncnc2c1oc1ccccc12)c1cccs1	114%	-4%	23*	2%	55%	42*
O=C(NCC1CCCCC1)c1ccc([N+](=O)[O-])cc1	7%	-2%	12	8%	141%	16
CC(C)c1nnc(NC(=O)CCC(=O)N2CCN(c3ccccn3)CC2)s1	22%	1µM*	1	0%	10%	22
COc1ccc(/C=C/C(=O)OCC(=O)NC2CC2)c(OC)c1	nt	nt	nt	1%	nt	nt
CC(=O)N1CCN(c2ccc(NC(=O)c3ccc(F)cc3)cc2)CC1	?	10%	-2	4%	-18%	-10
CCSc1nc(-c2ccc(OC)cc2)cc(-c2ccccc2)c1C#N	13µM*	3%	-4	6%	nt	-12
COc1cccc2sc(Nc3nnc(-c4ccc(F)cc4)o3)nc12	1.9µM*	-31%	19*	-11%	12µM*	39
Cc1cc(C(=O)N/N=C/c2cccs2)n[nH]1	423%	nt	29*	0%	128%	54*
O=c1oc2ccccc2cc1-c1ccc(O)cc1	?	nt	118*	-40%	68%	69*
CCN(c1ccccc1)S(=O)(=O)c1ccc(OC)c(NC(=O)C2CCC2)c1	nt	nt	nt	-17%	nt	nt
Cc1cc(NC(=O)c2ccc(NC(=O)C(C)C)cc2)no1	nt	-12%	32	-1%	65%	77
Cc1ccc(NC(=S)N2CCN(S(=O)(=O)c3ccccc3)CC2)cc1C	?	7%	-3	0%	-10%	-12
CC1Sc2ccc(S(=O)(=O)CCC(=O)Nc3ccccn3)cc2NC1=O (stereo not drawn)	9.3µM*	-1%	2	5%	14%	-3
COC(=O)C1CCCCN1C(=O)c1ccc2oc(Cc3ccccc3)nc2c1 (stereo not drawn)	8%	-19%	67*	-2%	-3%	83*
O=C(Cc1ccc(F)cc1)Nc1nccs1	?	22%	2	-2%	?	2
O=c1[nH]c(C2CCCN(S(=O)(=O)c3cccc(Cl)c3)C2)nc2c1nnn2Cc1ccc2c(c1)OCCO2 (stereo not drawn)	16%	20%	-3	-1%	?	2
CC(c1ccccc1)[n+]1ccccc1 (stereo not drawn)	12µM*	nt	nt	-2%	9.3µM*	nt
Cc1ccc2nc(NC(=O)CCCc3nc4ccccc4s3)sc2c1	160%	8%	42*	-1%	nt	117
COc1ccc(/C=N/Nc2ncc(Br)cn2)c(OC)c1	6%	3%	46*	0%	174%	51*
CCc1oc2ccccc2c1C(=O)c1cc(I)c(O)c(I)c1	1.9µM*	nt	nt	nt	-15%	nt
CSc1nsc(SCC(=O)Nc2cccc(C(C)=O)c2)n1	nt	4%	9	-6%	-20%	26
